High-throughput results (PubChem BioAssay)
Shown are actives, neighbours in structure and some others; about 2.7% of the full set was active somewhere.
RXFP1 antagonist: RXFP1 (human) relaxin receptor antagonism; activity change, negative = inhibition, % at 57.5 µM; 0.59% of 350,000 active; Q9HBX9; AID 1259400; HEK293-RXFP1, relaxin-stimulated cAMP HTRF, 30 min; stronger effect = lower value;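 active means activity change of -60% or lower, but not beyond a set lower limit; inconclusive means change between -60% and -40%, or beyond the set limit; inactive means change above -40%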
Target sequence (Q9HBX9 whole entry, looked up): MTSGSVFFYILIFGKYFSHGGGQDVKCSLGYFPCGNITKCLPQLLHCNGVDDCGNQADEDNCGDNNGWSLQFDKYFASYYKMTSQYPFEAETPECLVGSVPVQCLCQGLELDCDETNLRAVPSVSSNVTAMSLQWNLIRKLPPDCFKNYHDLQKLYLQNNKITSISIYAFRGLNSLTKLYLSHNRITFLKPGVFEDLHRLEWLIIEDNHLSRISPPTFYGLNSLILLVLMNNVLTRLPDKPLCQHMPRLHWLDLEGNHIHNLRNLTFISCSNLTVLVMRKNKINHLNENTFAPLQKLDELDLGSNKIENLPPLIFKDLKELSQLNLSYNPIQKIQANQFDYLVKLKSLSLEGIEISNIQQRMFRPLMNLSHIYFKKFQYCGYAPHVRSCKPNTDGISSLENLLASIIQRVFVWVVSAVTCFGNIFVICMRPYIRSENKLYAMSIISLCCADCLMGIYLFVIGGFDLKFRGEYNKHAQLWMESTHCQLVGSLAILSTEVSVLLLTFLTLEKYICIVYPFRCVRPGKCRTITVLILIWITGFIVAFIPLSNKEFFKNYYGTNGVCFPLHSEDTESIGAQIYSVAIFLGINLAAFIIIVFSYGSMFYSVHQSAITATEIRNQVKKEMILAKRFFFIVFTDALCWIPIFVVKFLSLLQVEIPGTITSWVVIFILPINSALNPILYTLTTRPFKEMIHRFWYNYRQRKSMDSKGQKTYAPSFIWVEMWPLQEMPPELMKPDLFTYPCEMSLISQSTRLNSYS
ClpP mod: qHTS Assay for Activators of ClpP. ATP-dependent Clp protease proteolytic subunit (Bacillus subtilis (strain 168)), P80244. purified B. subtilis ClpP, FRET peptide cleavage, 20 min. Potency, µM (top dose mostly 57.5 µM). 1.9% of 340,000 active; active means well fitted falling curve with a large enough effect; inconclusive means small, poorly fitted or top-dose-only effect; inactive means no such curve, though single readings can be large or run the other way; further: the source files actives as falling curves though it sought activators and does not explain the sign; nearly all actives have a fitted effect of over 65% in size
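FRET quenching reversal measured ClpP activation: 10 microg/mL B. subtilis ClpP at pH 8 with the FRET-FV decapeptide, read at 430 nm after 320 nm excitation. The 20-min minus 0-min signal was scaled between DMSO/no-enzyme wells and ADEP (5.8 microM final).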
Akt phos inh: blocks phosphorylation of Akt. Neuro2A IGF-stimulated pAkt S473 HTRF, 20 min; stronger effect = lower value. activity change, % for hits at 50 µM. 0.32% of 360,000 active. AID 651550; in the data active means activity change below about -80%; inconclusive means mostly about -51% to -80%
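Single-point screen (50 µM final compound) in Neuro2A cells stimulated 20 min with 6 nM IGF at 37 deg C. After lysis, Ser473-phosphorylated Akt read by HTRF (ex 330 nm, em 615/665 nm) as the 665/615 ratio.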
RXFP1 agonist: RXFP1 (human) receptor agonism. Q9HBX9. HEK293T-RXFP1 cAMP TR-FRET, 30 min; response scale: percent of porcine relaxin response, buffer zero. Potency, µM (doses to about 57.5 µM), usual class: activators. 0.3% of 370,000 active. AID 2676; active means well fitted activation curve with a large enough effect; inconclusive means small, poorly fitted or top-dose-only effect; further: nearly all actives have a fitted effect of over 60% in size
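HEK293T cells stably expressing RXFP1 were pretreated with the PDE4 inhibitor Ro 20174, exposed to compounds for 30 min at 37C, lysed, and cAMP was read by TR-FRET. Data normalized to buffer (basal) and 29 nM porcine relaxin (100%).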
gsp antagonist: gsp mutant antagonism. gsp-mutant cells, cAMP HTRF, 30 min. Potency, µM (doses to about 76.9 µM), usual class: inhibitors. 0.4% of 340,000 active. AID 624288; calls by dose curve; cell line not stated here;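 further: intracellular cAMP measured with PDE inhibitor Ro 20-1724 present during compound exposure; nearly all actives have a fitted effect of over 65% in size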
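Cells, 2000/well, grown 16–24 h in DMEM 10% FBS with 0.5 mg/ml G418, then compounds plus […] (300 uM addition stock), 30 min at 37C. cAMP read by HTRF (cAMP-d2 and anti-cAMP antibody-K in lysis buffer) after 30 min RT.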
gsp agonist: agonists of gsp mutant (McCune-Albright syndrome) | gsp mutant cells, cAMP HTRF, 30 min | 0.13% of 340,000 active | Potency, µM (doses to about 76.9 µM), usual class: activators; active means well fitted activation curve with a large enough effect; inconclusive means small, poorly fitted or top-dose-only effect, or another doubt; inactive means no such curve, though single readings can be large or run the other way; cell line not stated here;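 further: phosphodiesterase inhibitor Ro 20-1724 added with compounds to block cAMP breakdown; nearly all actives have a fitted effect of over 60% in size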
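Cells in DMEM/10% FBS with G418 were pretreated with compounds in DMSO plus […] (300 uM stock) for 30 min at 37C. cAMP was measured by HTRF (cAMP-d2 plus anti-cAMP antibody-K) after 30 min at room temperature.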
Large screens that a line does not name were inactive.

CC(=O)NCCNC(=O)Cn1nnc(-c2ccccc2)c1COc1ccc2ccccc2c1	none (no result: RXFP1 antagonist, RXFP1 agonist, gsp antagonist, gsp agonist)
Cc1ccc(CNC(=O)COC(=O)C2CCN(S(=O)(=O)c3cccs3)CC2)cc1	gsp antagonist 35.5µM, gsp agonist inconclusive (no result: ClpP mod)
CCCCN(C)C(=O)CCCCn1c(=O)[nH]c2cc(OCC)c(OCC)cc2c1=O	ClpP mod 35µM
Cc1cccc(Oc2ccc(NC(=O)CCC(=O)OCC(=O)c3ccc(Br)cc3)cc2)c1C	none (no result: Akt phos inh, gsp antagonist, gsp agonist)
COc1ccc(-c2cc3nc4c(c(=O)n3[nH]2)CCC4)cc1	ClpP mod 22µM
Cc1ccc2c(c1)c1c(n2CC(O)Cn2ccnc2C)C(=O)CCC1 (configuration not stated)	none (no result: Akt phos inh)
CCCCOc1ccc(C(=O)NCC(=O)NCc2ccncc2)cc1	ClpP mod 32µM
CCOc1cc2[nH]c(=O)n(CCCCCC(=O)NCc3ccco3)c(=O)c2cc1OCC	ClpP mod 22µM
O=C1CCCC/C1=C/Nc1ccc(C(=O)O)cc1	none
CCOC(=O)C1=C(c2ccccc2)OC(N)=C(C#N)C1C1CCCCC1 (configuration not stated)	none
N#Cc1c(C(F)(F)F)cc(-c2cccc(Cl)c2)[nH]c1=O	gsp antagonist 35µM
Cc1ccc(C(=O)OCC(=O)Nc2ccc(N3CCOCC3)cc2)cc1	ClpP mod 32µM
CN(CC(=O)Nc1cccc(F)c1)C(=O)CSc1ccc(Br)cc1	RXFP1 antagonist -72 (no result: ClpP mod)
Cc1cc(C=Nc2ccc(/C=C/c3ccnc4ccccc34)cc2)ccc1N(C)C	none (no result: RXFP1 antagonist, Akt phos inh, RXFP1 agonist, gsp antagonist, gsp agonist)
Cc1ccc(S(=O)(=O)/N=C(/Nc2ccccc2C)c2ccccc2)cc1	none (no result: ClpP mod, RXFP1 agonist)
CCCCCCC[n+]1c(/C=C/c2ccc(N(C)C)cc2)sc2ccccc21	none (no result: RXFP1 antagonist, Akt phos inh, RXFP1 agonist, gsp antagonist, gsp agonist)
COc1ccccc1N1CCN(C(=O)C2CCCN(S(=O)(=O)c3ccc4c(c3)CCCN4C(C)=O)C2)CC1 (configuration not stated)	gsp antagonist inconclusive
Cc1ccc(C(=O)O/N=C/c2c(Cl)n(C)c3ccccc23)cc1	Akt phos inh -104.8%
CC1(C)Cc2c(C#N)c(N3CCN(C(=O)c4ccccc4)CC3)nc(Cc3ccccc3)c2CO1	ClpP mod 32µM
CN1C(=O)c2ccccc2N(C)C1c1ccc2c(c1)OCO2 (configuration not stated)	ClpP mod 25µM, gsp agonist inconclusive
N#CCCN(Cc1ccccc1)C(C(=O)NC1CCCCC1)c1cc2ccccc2o1 (configuration not stated)	none (no result: RXFP1 antagonist, RXFP1 agonist, gsp antagonist, gsp agonist)
CC(=O)Cn1c(CN2CCN(C(=O)c3ccco3)CC2)nc2c1c(=O)n(C)c(=O)n2C	none
Cc1ccc2c(C)cc(=S)[nH]c2c1	RXFP1 agonist 28.2µM, gsp agonist 22.4µM
COCCn1c(-c2ccccc2Cl)nc2c(c(=O)c3ccccc3n2C)c1=O	ClpP mod 17.8µM
COc1cc2c(cc1OC)CN(C(=S)Nc1cccc(Cl)c1C)CC2	ClpP mod 32µM
CN(C)c1ccc(/C=C/N2C=CCc3c2ccc2ccccc32)cc1	none (no result: RXFP1 antagonist, Akt phos inh, RXFP1 agonist, gsp antagonist, gsp agonist)
CC(=O)Nc1ccc(C(=O)OCC(=O)Nc2ccc(N3CCOCC3)cc2)cc1	gsp agonist inconclusive
O=C1CCCC/C1=C\Nc1ccccc1C(=O)O	ClpP mod 31.6µM
COc1cc(-c2c(C#N)c(N)nc3c2c(C)nn3-c2ccc(C)c(C)c2)cc(OC)c1OC	ClpP mod 25.1µM
Cc1oc2cc(O)ccc2c(=O)c1-c1ccccc1	none (no result: ClpP mod)
CCOc1ccc(C(=O)O)cc1OC	none
COc1ccc(Br)c(C(=O)Nc2ccc(F)cc2)c1	none (no result: ClpP mod)
Cc1cc2nc3c(c(=O)n2[nH]1)CCCC3	none
Cn1nnnc1Sc1ccc(C(=O)O)cc1[N+](=O)[O-]	none (no result: ClpP mod)
Cc1sc2ncn(CC(=O)NCC(=O)N(C)Cc3ccccc3)c(=O)c2c1C	gsp agonist 11µM
CC(C)C(=O)Nc1cccc(C(F)(F)F)c1	none (no result: ClpP mod, Akt phos inh, RXFP1 agonist, gsp antagonist, gsp agonist)
O=C(Nc1cccc2c1CCCC2)c1cc([N+](=O)[O-])cc([N+](=O)[O-])c1	ClpP mod 28µM (no result: RXFP1 antagonist)
Cc1nnc(Cl)c2nn(-c3ccccc3F)c(C)c12	ClpP mod 28.2µM
O=c1cc[nH]c2c(C(F)(F)F)cccc12	ClpP mod 28µM
COc1ccc(C(CC(=O)O)NC(=O)Cc2ccccc2)cc1OC (configuration not stated)	none
CC1=C(C(=O)Nc2ccccc2C)C(c2ccco2)n2ncnc2N1 (configuration not stated)	none (no result: RXFP1 antagonist, Akt phos inh, gsp antagonist, gsp agonist)
O=c1[nH]/c(=C/c2ccc3c(c2)OCO3)c(=O)[nH]/c1=C/c1ccc2c(c1)OCO2	none (no result: RXFP1 antagonist, Akt phos inh, RXFP1 agonist, gsp antagonist, gsp agonist)
c1ccc(-c2nc(-c3cnc4ccccc4n3)cs2)cc1	none (no result: RXFP1 antagonist, Akt phos inh, RXFP1 agonist, gsp antagonist, gsp agonist)
O=C(NCc1ccccc1)c1ccc(CN(c2ccccn2)S(=O)(=O)c2ccccc2)cc1	ClpP mod 20µM
O=c1c2c(nc3cc(-c4ccccc4)[nH]n13)CCC2	ClpP mod 11µM
N#C/C(=C\c1ccc[nH]1)C(=O)Nc1ccccc1Cl	gsp antagonist 32µM, gsp agonist inconclusive
Cc1sc(NC(=O)CSc2nnc(-c3ccc(F)cc3)o2)c(C#N)c1C	Akt phos inh -108%, gsp antagonist inconclusive
Cc1ccc(NC(=O)CN2C(=O)C(c3ccc(C(C)(C)C)cc3)=NC2(C)C)cc1	none (no result: Akt phos inh, gsp antagonist, gsp agonist)
O=C(CSc1nc2ccc([N+](=O)[O-])cc2[nH]1)NC1CCCCC1	gsp antagonist 28µM
CCOc1ccc(NC(=O)c2c(NCc3ccc(C)o3)sc3c2CCCCC3)cc1	none (no result: Akt phos inh, gsp antagonist, gsp agonist)
O=C(O)CSc1ccc2ccccc2n1	RXFP1 agonist inconclusive, gsp agonist inconclusive
O=C(OCc1cc(=O)n2nc(-c3cccs3)sc2n1)c1ccccc1Cl	none (no result: RXFP1 antagonist, Akt phos inh, gsp antagonist, gsp agonist)
S=C(NCC1CCCO1)N1CCN(c2nc(-c3ccc(Cl)cc3)cs2)CC1 (configuration not stated)	gsp antagonist 50µM (no result: ClpP mod)
COC(=O)[C@@H]1CCCN1S(=O)(=O)Cc1ccccc1	none (no result: RXFP1 antagonist, Akt phos inh, RXFP1 agonist, gsp antagonist, gsp agonist)
COc1ccc(-c2ccc(CCC(=O)O)n2CC(=O)Nc2cccc(C(F)(F)F)c2)cc1	none (no result: Akt phos inh, gsp antagonist, gsp agonist)
CCCOc1ccc(-c2nc(OCC)c3ccccc3n2)cc1	ClpP mod 31.6µM
COc1ccc(C2C(C(=O)Nc3cc(C)on3)c3ccccc3C(=O)N2C)cc1 (configuration not stated)	none
O=C(NCc1ccc(F)cc1)c1cc2ccccc2o1	none (no result: ClpP mod)
